# uPA surface inh: blocks generation of uPA at the cell surface; Potency, µM (series often up to 38.3 µM), hits mostly inhibitors; cell surface uPA generation assay, qHTS; 330,000 tested, 0.31% active; active means well fitted inhibition curve with a large enough effect; inconclusive means small, poorly fitted or top-dose-only effect; inactive means no such curve, though single readings can be large or run the other way; tested in mouse RAW 264.7 cells; further: nearly all actives have a fitted effect of over 55% in size
# VDR inh: blocks the human vitamin D receptor; 400,000 tested, 0.93% active; Potency, µM, usual class: inhibitors; P11473; VDR-SRC2-3 peptide fluorescence polarization, 2 h
#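 Compounds are added to VDR with labelled SRC2-3 coactivator peptide and held 2 h at room temperature. Inhibition of the VDR–peptide interaction is then read as a change in fluorescence polarization.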
# TSHR antag: blocks TSH signaling through the human TSH receptor; TSHR-expressing cells, TSH-stimulated cAMP HTRF, 2 h; active compounds read low; activity change, negative = inhibition, % at 11.5 µM; 330,000 tested, 0.2% active; AID 504810; P16473;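 active means activity change below a set negative limit, meaning inhibition stronger than a set level, cut at about -70% in these data; inconclusive means activity change between two set negative limits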
#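 TSHR-expressing cells, 200/well, pre-treated with compound, then stimulated with EC80 TSH (4nM final) for 2 hours at 37 deg C. cAMP measured by competitive HTRF: anti-cAMP cryptate antibody in lysis buffer plus cAMP-d2, read after 30 minutes at room temperature.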
# PLK1 PBD block: PLK1 (human) polo-box domain binding inhibition; 360,000 tested, 2.8% active; Plk1 PBD binding of FITC phosphopeptide, fluorescence polarization; P53350; Potency, µM, hits mostly inhibitors; further: series mostly up to about 57 µM; nearly all actives have a fitted effect of over 65% in size
# TSG101-PTAP inh: blocks PTAP/TSG101 interaction to inhibit HIV-1 budding; Q99816; Potency, µM (titrated, usually from 115 µM), most hits filed as inhibitors; 340,000 tested, under 10 active; Fluorescence polarization, FITC-PTAP peptide / Tsg101 binding; active means well fitted inhibition curve with a large enough effect in the main read-out, with a control signal flat, not every such curve was filed as active; inconclusive means small, poorly fitted or top-dose-only effect, or effect the other way, or a change in a side signal; inactive means no such curve, though single readings can be large or run the other way
# Target sequence (Q99816 whole entry, looked up): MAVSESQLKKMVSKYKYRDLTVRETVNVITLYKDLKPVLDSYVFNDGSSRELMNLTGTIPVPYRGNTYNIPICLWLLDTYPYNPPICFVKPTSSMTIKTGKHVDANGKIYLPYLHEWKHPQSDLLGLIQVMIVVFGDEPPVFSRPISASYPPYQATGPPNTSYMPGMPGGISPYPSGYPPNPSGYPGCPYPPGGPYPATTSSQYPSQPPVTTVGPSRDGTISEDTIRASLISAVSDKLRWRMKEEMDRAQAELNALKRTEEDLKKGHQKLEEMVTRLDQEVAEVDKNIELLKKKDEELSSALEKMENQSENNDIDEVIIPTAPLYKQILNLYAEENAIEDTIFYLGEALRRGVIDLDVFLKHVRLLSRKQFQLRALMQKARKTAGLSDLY
#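 Fluorescence anisotropy tracks displacement of a FITC-tagged PTAP peptide (50 nM) from the Tsg101 binding domain (10 uM), following a 20 min room-temperature incubation at pH 7.5.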
# A number is an active result; 0 = inactive; ? = inconclusive; - = no result shown. Rows were chosen to be rich in hits. Some 3.1% of all compounds tested hit in one or more screens of this group. Unless noted, the call rests on the fitted dose curve; in most records, active means well fitted curve in the direction sought with a large enough effect; inconclusive means small, poorly fitted or top-dose-only effect, or another doubt; inactive means no such curve, though single readings can be large; an effect the other way counts as inactive or inconclusive.
SMILES,uPA surface inh,VDR inh,TSHR antag,PLK1 PBD block,TSG101-PTAP inh
COc1ccccc1N1C(=O)CC(Sc2n[nH]c(-c3cccc(C)c3)n2)C1=O (centres undefined),0,0,0,13.4µM,0
CC1CC(CC(=O)NNc2nc(-c3ccccc3)cs2)C(=O)O1 (centres undefined),0,0,0,0,0
COc1ccccc1NC(=O)COc1ccc(C(F)(F)F)cc1[N+](=O)[O-],0,0,-,27µM,0
CCCC(=O)NCCc1nc2ccccc2n1Cc1c(F)cccc1Cl,-,0,-,-,-
O=C(NNS(=O)(=O)c1ccccc1[N+](=O)[O-])c1cccc([N+](=O)[O-])c1,0,0,0,17µM,0
CCOC(=O)c1c(NC(=O)c2cc(C)on2)sc(C)c1C,-,79µM,-,-,-
[O-]/[N+](=C\c1ccco1)c1ccc(Cl)cc1,0,35.5µM,0,?,0
c1coc(-c2ccc3nncn3c2)c1,-,-,-,15µM,-
CC1CCN(C(c2ccc(N(C)C)cc2)c2nnnn2C(C)(C)C)CC1 (centres undefined),0,50µM,0,0,0
OC1(c2ccc(Cl)c(C(F)(F)F)c2)CCN(CCCC(c2ccc(F)cc2)c2ccc(F)cc2)CC1,-,0,-,-,-
Cc1ccc(C)n1-c1nc(=S)[nH][nH]1,0,32µM,0,24µM,-
O=C(O)c1cc(-c2ccc(/C=C3\NC(=O)N(c4ccc(Cl)cc4)C3=O)o2)ccc1Cl,0,0,0,11.9µM,0
COC(=O)CCC/C=C1/SCC(NC(=O)c2ccccc2)C1=O (centres undefined),0,89µM,0,?,0
COc1cc(C(=O)OCC#N)ccc1OCc1c(C)noc1C,11µM,0,0,0,0
Cc1cc(NC(=O)CCS(=O)(=O)c2cc3c4c(c2)CCN4C(=O)CC3)ccc1Br,-,0,-,-,-
Cc1nc(C)c(-c2csc(Nc3ccc(O)cc3C)n2)s1,0,0,0,27µM,0
Cc1cc([C@](C)(N)C(=O)O)ccc1P(=O)(O)O,-,0,-,-,-
CC12CCC(C)(c3nc4ccccc4nc31)C2(C)C,0,0,0,29.9µM,0
[O-][N+](=Cc1ccccc1)c1ccc(Cl)cc1,0,?,-,21.2µM,0
Cc1ccc(OCC(=O)N2CCN(C(=O)CCC3CCCC3)CC2)cc1,0,0,0,0,0
O=S(=O)(c1cccc2ccccc12)N1CCN(c2ccc(Cl)c(Cl)c2)CC1,-,0,-,-,-
COc1ccc(OC)c(NC(=O)Cn2cc(C(=O)c3ccc(Cl)cc3)c(=O)c3cc(OC)ccc32)c1,-,0,-,-,-
CN(C)c1cccc(NC(=O)C2Cc3c(-c4cccnc4)ccnc3O2)c1 (centres undefined),-,-,-,0,-
O=C(Nc1ccccc1OC(F)F)c1cccc(S(=O)(=O)N2CCCC2)c1,0,?,0,17µM,0
Clc1cc(Cl)c2nc(N3CCCCC3)sc2c1,0,0,0,23.8µM,0
SMILES,uPA surface inh,VDR inh,TSHR antag,PLK1 PBD block,TSG101-PTAP inh
CCN1CCN(C(=S)c2ccc(Cl)c(Cl)c2)CC1,0,?,0,10.6µM,0
CC(=O)c1ccc(NC(=O)CSc2cn(CC(=O)N3CCCCC3)c3ccccc23)cc1,-,0,-,-,-
COc1ccc2c(C)cc(=S)[nH]c2c1,0,0,0,11µM,0
CC1(C)CC(=S)Nc2ccccc2S1,0,?,0,27µM,0
CC(C)C[C@H](NC(=O)[C@H](CC(C)C)NC(=O)[C@H](CCC(N)=O)NC(=O)[C@H](CO)NC(=O)[C@@H]1CCCN1C(=O)[C@H](CO)NC(=O)[C@H](CO)NC(=O)[C@@H](NC(=O)[C@H](Cc1cnc[nH]1)NC(=O)[C@H](CCC(=O)O)NC(=O)[C@H](Cc1ccc(O)cc1)NC(=O)[C@H](CCCCN)NC(=O)[C@H](CCC(N)=O)NC(=O)[C@H](Cc1ccc(O)cc1)NC(=O)[C@H](CC(=O)O)NC(=O)[C@@H](NC(=O)[C@@H]1CCCN1C(=O)[C@H](CC(=O)O)NC(=O)[C@H](CC(N)=O)NC(=O)[C@H](CC(=O)O)NC(=O)CNC(=O)[C@H](CC(=O)O)NC(=O)[C@@H]1CCCN1C(=O)[C@H](CCC(N)=O)NC(=O)[C@H](Cc1ccc(O)cc1)NC(=O)[C@H](C)NC(=O)[C@H](Cc1c[nH]c2ccccc12)NC(=O)[C@H](Cc1ccccc1)NC(=O)[C@@H](NC(=O)[C@@H](N)CO)[C@@H](C)O)[C@@H](C)O)[C@@H](C)O)C(=O)N[C@@H](C)C(=O)N1CCC[C@H]1C(=O)NCC(=O)N[C@@H](CC(=O)O)C(=O)N[C@@H](Cc1ccc(O)cc1)C(=O)O,-,0,-,-,-
CCOC(=O)NCCOC(=O)Nc1ccc(Cl)cc1,0,0,0,?,0
CC(=O)c1cc(F)ccc1OCC(=O)Nc1ccc2c(c1)OCO2,0,0,0,0,0
COC(=O)c1c(NC(=O)CN(C)CC(=O)Nc2ccc(C)cc2)sc2c1CCC(C)C2 (centres undefined),0,0,0,0,0
COc1ccc(-c2cnnc(N/N=C/c3ccc(O)c(O)c3)n2)cc1,0,0,0,0,0
O=C(N/N=C/c1ccccc1OC(=O)c1ccc2c(c1)OCO2)c1cccc(F)c1,0,0,0,0,0
O=C(O/N=C1/CCCc2occc21)c1ccc(F)cc1,0,?,0,12µM,0
O=Cc1cc(N=Nc2ccccc2Cl)ccc1O,8.9µM,0,0,?,0
O=C1NC(=S)N/C1=C/c1cccnc1,0,0,0,23.8µM,0
Cc1cccc(N2C(=O)CC(Sc3nccc(C)n3)C2=O)c1 (centres undefined),0,0,0,0,0
O=C(O)c1cc(-c2ccc(/C=C3\NC(=O)N(c4ccccc4)C3=O)o2)ccc1Cl,0,0,0,?,0
Cc1noc(C)c1C(=O)OCC(=O)Nc1c(F)cccc1F,0,50µM,0,8.4µM,0
CC(=O)c1ccc(NC(=O)C2CCCN(S(=O)(=O)c3ccc4c(c3)CCCN4C(C)=O)C2)cc1 (centres undefined),-,0,-,-,-
CC(=O)Nc1ccc(SCC(=O)NCC2(N3CCCCC3)CCCCC2)cc1,0,?,0,12µM,0
CC1(C)CC(=O)C(C(c2ccncc2)C2C(=O)CC(C)(C)CC2=O)C(=O)C1,0,0,0,0,0
Cc1c(NC(=O)c2cccc3c(Cl)cccc23)cccc1-c1nc2ccccc2o1,-,0,-,-,-
N#Cc1nccnc1S(=O)(=O)c1cccs1,0,35µM,-87,27µM,0
COc1cc(C(=O)NCC(c2ccccc2)N(C)C)ccc1OCc1c(C)noc1C (centres undefined),7.9µM,0,0,0,0
Cc1ccc(S(=O)(=O)N2CCOCC2)cc1NC(=O)CSc1nnc(COc2ccccc2F)n1N,0,0,-,0,0
CN(C)S(=O)(=O)c1ccc2c(c1)N(CC(=O)NCc1ccc(F)cc1)C(=O)CS2,-,0,-,-,-
CC(C)CN(Cc1c(O)ccc2ccccc12)CC(C)C,0,0,0,?,0
SMILES,uPA surface inh,VDR inh,TSHR antag,PLK1 PBD block,TSG101-PTAP inh
Cc1cccc(NC(=O)CSc2nc3sc(C)cc3c(=O)n2C)c1,0,0,-,27µM,0
Oc1cccc(C(=S)N2CCC(Cc3ccccc3)CC2)c1,0,?,0,21.2µM,0
COc1ccccc1CNC(=O)CCC1N=C2c3ccccc3N=C(SCC(=O)NCCc3ccc(OC)c(OC)c3)N2C1=O (centres undefined),-,0,-,-,-
CC(=O)c1ccc(S(=O)(=O)Nc2cccc(-c3ccc(N4CCCC4)nn3)c2)cc1,-,0,-,-,-
CCCCNc1cnn(-c2ccccc2)c(=O)c1Cl,-,0,0,0,0
O=C(CCNc1ccccc1)c1cccc([N+](=O)[O-])c1,-,89.1µM,0,?,0
COc1ccc(C(=O)N2CCc3ccccc32)cc1S(=O)(=O)N1CCOCC1,0,0,0,0,0
